Bioassay records: PubChem, National Center for Advancing Translational Sciences (NCATS)
FMDV antiviral = High Throughput Screening for Foot and Mouth Disease Virus Antivirals. FMDV antiviral cell-based qHTS. 1.2% of 410,000 active. Potency, µM (top dose mostly 57.9 µM), inactives show at the highest dose activity change, negative = inhibition, actives largely listed as inhibitors; calls by dose curve; tested in HEK293T cells; further: read-out not given here; potency means the concentration at half of the fitted maximal effect; nearly all actives have a fitted effect of over 45% in size
FBPA Giardia inh = qHTS Assay for Inhibitors of Fructose-1,6-bisphosphate Aldolase from Giardia Lamblia; A8B2U2; purified Giardia FBPA; Potency, µM (highest dose often 59.6 µM), without a hit: top-dose activity, negative = inhibition, usual class: inhibitors; 0.71% of 290,000 active; AID 2451, 2010; further: potency means the concentration at half of the fitted maximal effect; nearly all actives have a fitted effect of over 55% in size
Target sequence (A8B2U2 whole entry, looked up): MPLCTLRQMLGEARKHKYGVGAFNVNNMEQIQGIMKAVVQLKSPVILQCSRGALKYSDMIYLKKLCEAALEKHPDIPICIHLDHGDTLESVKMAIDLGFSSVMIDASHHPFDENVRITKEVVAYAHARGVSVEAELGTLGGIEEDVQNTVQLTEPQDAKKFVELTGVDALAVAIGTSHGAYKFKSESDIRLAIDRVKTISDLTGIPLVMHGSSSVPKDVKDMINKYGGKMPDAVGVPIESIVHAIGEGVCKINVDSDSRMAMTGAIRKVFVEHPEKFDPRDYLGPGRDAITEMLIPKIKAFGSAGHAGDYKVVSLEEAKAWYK
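Giardia FBPA (40 nM reagent) was preincubated 10 min at RT with compound (up to 57.5 uM final), then substrate plus GAPDH/TPI/NAD/arsenate coupling system with diaphorase/resazurin was added; resorufin fluorescence (525/598 nm) was read after 20 min.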
HCV inhibitor = qHTS Assay for Inhibitors of Hepatitis C Virus (HCV). 3.4% of 340,000 active. Huh7.5.1 HCVcc-Cre infection, luciferase reporter, 44 h. Potency, µM (doses to about 41.8 µM), for the others: at the highest dose activity change, negative = inhibition, most hits filed as inhibitors. AID 651820, 2012; further: potency means the concentration at half of the fitted maximal effect
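Seed cells (1,000/well) for 4 h; treat with compound and infect with HCVcc-Cre, moi about 0.5. Incubate 44 h, then detect luciferase activity.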
HCMV inh = qHTS Assay for inhibitors of the human cytomegalovirus (HCMV); activity change, negative = inhibition, % at 57.5 µM; HFF cells, HCMV-luciferase reporter, 72 h; stronger effect = lower value; 4.5% of 410,000 active; in the data active means activity change below about -60%; inconclusive means no clear call, values can overlap the other calls; inactive means above about -39%
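Luciferase read-out from HCMV-luciferase-infected HFFs (MOI 1 PFU/cell) 72 h post infection at 37C; compounds added after 16 h cell attachment; activity normalized between buffer-only basal and Salinomycin (10uM) inhibitor controls.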
MARV entry inh = qHTS for inhibitors of binding or entry into cells for Marburg Virus. 1.8% of 300,000 active. Marburg virus pseudotyped entry inhibition, cell reporter. Potency, µM (highest dose often 37.8 µM), for inactives: at the top dose activity change, negative = inhibition, actives largely listed as inhibitors. AID 540276, 2011; calls by dose curve; tested in HEK293 cells; further: potency means the concentration at half of the fitted maximal effect
LASV entry inh = qHTS for Inhibitors of binding or entry into cells for Lassa Virus; Lassa virus pseudotype entry inhibition, cell reporter; Potency, µM (highest dose often 37.9 µM), inactives show at the top dose activity change, negative = inhibition, most hits filed as inhibitors; 1.2% of 300,000 active; AID 540256, 2011; calls by dose curve; tested in HEK293 cells; further: potency means the concentration at half of the fitted maximal effect; nearly all actives have a fitted effect of over 50% in size
An asterisk follows results filed as active; ? = inconclusive; . = no result shown; [ ] = dose if it differs, or a comment. A selection: hits, their analogues and other compounds. The true share with any hit is near 8.3%. Unless noted, the call rests on the fitted dose curve; in most records, active means well fitted curve in the direction sought with a large enough effect; inconclusive means small, poorly fitted or top-dose-only effect, or another doubt; inactive means no such curve, though single readings can be large; an effect the other way counts as inactive or inconclusive. On the % scale 0 is the no-effect control and ±100 the full control effect.

SMILES	FMDV antiviral	FBPA Giardia inh	HCV inhibitor	HCMV inh	MARV entry inh	LASV entry inh
CCCCn1c(-c2ccccc2)cnc1SCC(=O)NCCc1ccc(OC)c(OC)c1	.	1%	11µM*	14	?	?
N#Cc1ccc(OCC(O)CS(=O)(=O)c2ccc(F)cc2)cc1 (stereo not drawn)	-14%	-2%	-21%	?	2%[46.1 µM]	8%
Cc1nc(N2CCOCC2)c2nc(-c3ccccc3)n(CCN3CCOCC3)c2n1	.	1%	.	.	.	.
O=C(Nc1ccc2c(c1)OCO2)c1ccc2c(c1)OCO2	-24%	-1%	-9%	8	?	?
O=C1CC(CC(=O)N2CC3CCCC2C3)(c2cccc(F)c2)C(=O)N1Cc1cccnc1 (stereo not drawn)	14%	.	.	.	.	.
Cc1nc(NC(=O)c2ccc(OCC(C)C)cc2)sc1Cc1ccc2c(c1)OCO2	-9%	0%	14µM*	?	.	.
O=C(c1cccc(F)c1)N1CCC2(CCCN(Cc3nccs3)C2)CC1	-11%	2%	.	.	.	.
Cc1cccc(NC(=O)CSc2cc(C(=O)c3nccn3C)c3ccccc3n2)c1	0%	-9%	8%	10	6%	?
COc1ccc(-c2cn3cccnc3n2)cc1NC(=O)C(C)Oc1ccccc1 (stereo not drawn)	-26%	.	22µM*	-24	?	?
O=C(/C=C/c1ccc(Br)cc1)c1ccc(NC2=NCCCS2)cc1	16µM*	-11%	?	-100*	?	?
Cc1c(C(=O)N2CCCCC2)sc2ncnc(NCCN(C)C)c12	10%	.	.	.	.	.
O=C(c1ccc(Cl)cc1)c1cn(Cc2ccccc2)c2cc3c(cc2c1=O)OCCO3	0%	.	.	-63*	?	?
Cc1nn(Cc2ccc(C(=O)NC(C)(C)C)o2)c(C)c1Br	?	2%	?	-80*	?	-9%
COc1cc2c(cc1O)CCC1C2CC[C@@]2(C)C1CC[C@@H]2O (stereo partly drawn)	?	4%	.	.	.	.
ClCCn1cnc2c(SCc3ccccc3)ncnc21	7%	.	-22%	-64*	0.89µM*	?
CC(C)[Si]1(C(C)C)OCC2OC(n3cnc4c(N)ncnc43)C(N)C2O[Si](C(C)C)(C(C)C)O1 (stereo not drawn)	?	.	?	-27	13µM*	?
Cc1nc2ncccn2c1-c1csc(NCc2ccco2)n1	35µM*	?	?	162	-24%	2%
Cc1cccc(C)c1Nc1oc(-c2ccccc2)nc1-c1ccccc1F	.	-5%	.	.	?	-10%[14.3 µM]
O=C(CCl)N1CCN(S(=O)(=O)c2ccc3c(c2)CCC3)CC1	20µM*	.	14µM*	-80*	.	.
O=C(c1ccc2ccccc2c1)C1CCCN(C(=O)CN2C(=O)CSC2=O)C1 (stereo not drawn)	11%	1%	-5%	-68*	17%[46.1 µM]	18%[46.1 µM]
CCN1C(=O)[C@H]2[C@H]3[C@H](O)[C@H](O)C/C(=N/O[C@@H]4O[C@H](COC(C)=O)[C@@H](OC(C)=O)[C@H](OC(C)=O)[C@H]4OC(C)=O)[C@@H]3CC[C@@H]2C1=O	.	0%[12.9 µM]	.	.	.	.
O=C(NC(=S)NNC(=O)c1ccccc1O)c1cccs1	5%	.	8.9µM*	?	?	?
COc1ccccc1CN1CCC(CNS(=O)(=O)c2cc(-c3cc(C)no3)ccc2C)CC1	9%	4%	?	?	.	.
Cc1nc2ccccc2n1CCc1nc2c3ccccc3nc(SCc3cccc(F)c3)n2n1	0%	.	.	3	.	10%[46.1 µM]
COc1cccc(Cc2nc3cccnc3n2C2CCN(C(=O)c3n[nH]c4c3CCCC4)CC2)c1	-15%	.	.	.	.	.
O=S(=O)(Nc1ccc(NS(=O)(=O)c2ccccc2)cc1)c1ccccc1	24%	.	.	-14	.	.
